Drawing on PubChem BioAssay AID1076 (NMMLSC, 2008), this text covers cell event count for 41 molecules.

The assay is described as follows: LNCaP cell loss by flow event count, confirmation, cytotoxicity control for prostate differentiation activator project, single point (AID 1076).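 Also: counts scatter-gated live cells after medium removal discards detached dead cells.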 Particulars: flow cytometry event count, 4 d, stronger effect = lower value. (In general: Flow cytometry measures light scatter and fluorescence of single cells or particles in a stream.)

Active and inactive are the calls of the source.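 The calls were made as follows: active = cell event count below 40, meaning activity score above 60 where score is 100 minus count; inactive = the rest.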

On to `Cc1oc(-c2ccccc2F)nc1CN1CCC(C(=O)NCc2cccnc2)CC1`, for which the cell event count runs as follows: (at 100 µM) 290 (inactive); (event count, at 10 µM) 364.

Take `Cc1oc(-c2ccc(Cl)cc2)nc1CN1CCCC(C(=O)NCc2ccco2)C1` (configuration not stated): the cell event count reads like this: (at 100 µM) 27 (inactive); (event count, at 10 µM) 248.

As to `COc1ccc(-c2cc(C(F)(F)F)nc(N3CCN(c4ccc(F)cc4)CC3)n2)cc1OC`, the cell event count is 184 (inactive) (at 100 µM) and 96 (event count, at 10 µM).

In the case of `CCc1ccc(NC(=O)NCCN2CCc3ccccc3C2)cc1`, the cell event count was 6 (inactive) (at 100 µM) and 112 (event count, at 10 µM).

With `Cc1cc(=O)oc(C)c1C(=O)NCCCN1CCN(c2ccccc2F)CC1`, the cell event count reads like this: (at 100 µM) 232 (inactive); (event count, at 10 µM) 308.

For the molecule `Cn1nc(-c2ccc(Cl)cc2)c2cc(C(=O)NCCCN3CCCC3)sc21`, the cell event count by setting is: (at 100 µM) 19 (inactive); (event count, at 10 µM) 104.

Consider `Cc1noc(/C=C/c2ccco2)c1S(=O)(=O)N1CCC(C(=O)N2CCc3ccccc3C2)CC1`, for which the cell event count is 174 (inactive) (at 100 µM) and 197 (event count, at 10 µM).

For `COc1ccc(-c2noc(-c3cc(Cl)ccc3Cl)n2)cc1OC`, the cell event count (at 100 µM) was 77 (inactive) and the cell event count (event count, at 10 µM) was determined as 110.

On to `Cc1oc(-c2ccc(Cl)cc2)nc1CN1CCCC(C(=O)NCc2cccnc2)C1` (configuration not stated), for which the cell event count is 28 (inactive) (at 100 µM) and 67 (event count, at 10 µM).

Turning to `CCc1ccc(-c2nc(CN3CCCC(C(=O)O)C3)c(C)o2)cc1` (configuration not stated), the cell event count is 153 (inactive) (at 100 µM) and 123 (event count, at 10 µM).

On to `O=C(CSc1nc2c(c(=O)n1-c1ccc(F)cc1)SCC2)NCC1CCCO1` (configuration not stated), for which the cell event count runs as follows: (at 100 µM) 207 (inactive); (event count, at 10 µM) 132.

As to `CCn1c(=O)cc(SCC(=O)NCCCN2CCN(c3ccccc3F)CC2)c2ccccc21`, the cell event count by setting is: (at 100 µM) 6 (inactive); (event count, at 10 µM) 338.

Take `O=C(NCCCN1CCN(c2cccc(Cl)c2)CC1)C1CCC(=O)N1Cc1ccccc1Cl` (configuration not stated): the cell event count is, setting by setting: (at 100 µM) 12 (inactive); (event count, at 10 µM) 239.

On to `COC(=O)c1ccccc1NC(=O)CN1CCC(n2nnc3cc(F)ccc32)CC1`, for which the cell event count is 174 (inactive) (at 100 µM) and 112 (event count, at 10 µM).

Regarding `O=C(COc1ccc(S(=O)(=O)N2CCCC2)cc1Cl)NC1CC1`, the cell event count by setting is: (at 100 µM) 355 (inactive); (event count, at 10 µM) 328.

With `CCCCCn1c(=N)n(CC(O)COc2ccccc2OC)c2ccccc21` (configuration not stated), the cell event count was 20 (inactive) (at 100 µM) and 138 (event count, at 10 µM).

For `CCC(C)NC(=O)c1cn(C)c(=O)c2cc(OC)c(OC)cc12` (configuration not stated), the cell event count by setting is: (at 100 µM) 386 (inactive); (event count, at 10 µM) 302.

For `CN1CCN(CCCNC(=O)c2cc3c(-c4ccc(Cl)cc4)nn(C)c3s2)CC1`, the cell event count reads like this: (at 100 µM) 7 (inactive); (event count, at 10 µM) 146.

In the case of `Cc1cccc(-c2nc(CN3CCCC(C(=O)NC4CCCC4)C3)c(C)o2)c1` (configuration not stated), the cell event count was 29 (inactive) (at 100 µM) and 328 (event count, at 10 µM).

Turning to `COc1ccc(-n2cc(-c3ccccc3)c3c(N4CCN(CCO)CC4)ncnc32)cc1`, the cell event count reads like this: (at 100 µM) 12 (inactive); (event count, at 10 µM) 174.

As to `CCN(CC)CCCNC(=O)c1cc2c(-c3ccc(Cl)cc3)nn(C)c2s1`, the cell event count is 13 (active) (at 100 µM) and 71.5 (event count, at 10 µM).

As to `CCn1c(=O)cc(SCC(=O)N2CCN(C3CCCCC3)CC2)c2ccccc21`, the cell event count reads like this: (at 100 µM) 6 (inactive); (event count, at 10 µM) 402.

In the case of `CCCOc1ccc2nc(NC(=O)OC)[nH]c2c1`, the cell event count is 12 (inactive) (at 100 µM) and 102 (event count, at 10 µM).

As to `COc1ccc(CN2C(=O)C(O)(CC(=O)c3c(C)n[nH]c3C)c3ccccc32)cc1OC` (configuration not stated), the cell event count reads like this: (at 100 µM) 284 (inactive); (event count, at 10 µM) 248.

For the molecule `CCn1c(C(=O)NCCCN2CCc3ccccc3C2)cc2sccc21`, the cell event count is 16 (inactive) (at 100 µM) and 380 (event count, at 10 µM).

With `COc1ccc(-c2nc(CN3CCC(C(=O)N4CCc5ccccc54)CC3)c(C)o2)cc1OC`, the cell event count was 16 (inactive) (at 100 µM) and 298 (event count, at 10 µM).

As to `C=CCn1c(=N)n(CC(O)COc2ccc(OC)cc2)c2ccccc21` (configuration not stated), the cell event count runs as follows: (at 100 µM) 37 (inactive); (event count, at 10 µM) 126.

For the molecule `COc1ccc2cc3c(N)nn(C(=O)Cc4ccccc4OC)c3nc2c1`, the cell event count is 20 (inactive) (at 100 µM) and 287 (event count, at 10 µM).

Regarding `Cc1oc(-c2ccccc2F)nc1CN1CCC(C(=O)NCc2cccs2)CC1`, the cell event count runs as follows: (at 100 µM) 107 (inactive); (event count, at 10 µM) 214.

For the molecule `CCc1nn(C(C)C(=O)N2CCc3ccccc3C2)c(=O)c2cc3occc3n12` (configuration not stated), the cell event count is, setting by setting: (at 100 µM) 91 (inactive); (event count, at 10 µM) 123.

With `CCCNC(=O)C1CN(S(=O)(=O)c2ccccc2)CCN1S(=O)(=O)c1ccccc1` (configuration not stated), the cell event count was 120 (inactive) (at 100 µM) and 67 (event count, at 10 µM).

Turning to `Cc1oc(-c2ccc(Cl)cc2)nc1CN1CCCC(C(=O)NCc2ccccn2)C1` (configuration not stated), the cell event count is 34 (inactive) (at 100 µM) and 168 (event count, at 10 µM).

Take `COc1ccc(C)cc1NC(=O)CCC(=O)Nc1ccc2nc(N3CCN(C)CC3)cc(C)c2c1`: the cell event count (at 100 µM) was 19 (inactive) and the cell event count (event count, at 10 µM) was 369.

As to `Cc1cc(N2CCC(N(C)C3CCCC3)CC2)nc2cc(O)ccc12`, the cell event count by setting is: (at 100 µM) 26 (inactive); (event count, at 10 µM) 196.

Turning to `CCN(CCNC(=O)C1CCN(Cc2nc(-c3cccc(Cl)c3)oc2C)CC1)c1ccccc1`, the cell event count was 3 (active) (at 100 µM) and 83 (event count, at 10 µM).

`COc1ccc(Nc2nc(N)nc(CN3CCC(Cc4ccccc4)CC3)n2)cc1`: the cell event count (at 100 µM) was 6 (active) and the cell event count (event count, at 10 µM) worked out at 7.5.

As to `CCCCn1c2c(c3ccccc31)CCc1nonc1-2`, the cell event count runs as follows: (at 100 µM) 134 (inactive); (event count, at 10 µM) 128.

With `Cc1ccc(-c2noc(CCC(=O)NC3CCN(Cc4ccccc4)CC3)n2)cc1`, the cell event count is, setting by setting: (at 100 µM) 9 (active); (event count, at 10 µM) 77.5.

For the molecule `CCc1ccc(CNC(=O)CN2C(=O)COc3ccccc32)cc1`, the cell event count is 78 (inactive) (at 100 µM) and 118 (event count, at 10 µM).

Turning to `COc1ccc(-c2coc3c(CN4CCCCC4)c(O)c(CN4CCCCC4)c(O)c3c2=O)cc1`, the cell event count was 7 (active) (at 100 µM) and 63 (event count, at 10 µM).

Regarding `Cc1ccc2[nH]c(=O)c3cc(C(=O)N(C)Cc4ccco4)sc3c2c1`, the cell event count was 72 (inactive) (at 100 µM) and 456 (event count, at 10 µM).
